Screening data deposited in PubChem BioAssay by National Center for Advancing Translational Sciences (NCATS).
JMJD2A Tudor: qHTS Assay for Inhibitors of JMJD2A-Tudor Domain. Lysine-specific demethylase 4A (Homo sapiens), O75164. AlphaScreen JMJD2A-Tudor / H3K4me3 peptide binding. Potency, µM (series often up to 114 µM), for inactives: top-dose activity change, negative = inhibition, actives largely listed as inhibitors. 4.4% of 390,000 active. AID 504339, 2011; also: potency is read from the fitted curve at half-maximal effect; % is scaled to controls: 0 for no effect and ±100 for the full control effect; nearly all actives have a fitted effect of over 50% in size
G9a block: qHTS Assay for Inhibitors of Histone Lysine Methyltransferase G9a; G9a H3K9 monomethylation, AlphaScreen, 2 h; Potency, µM (doses to about 102 µM), for the others: top-dose activity, negative = inhibition, hits mostly inhibitors; 8.8% of 350,000 active; AID 504332, 2011; also: potency is read from the fitted curve at half-maximal effect; % is scaled to controls: 0 for no effect and ±100 for the full control effect; nearly all actives have a fitted effect of over 75% in size
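Methyltransferase reactions run at room temperature for 2 h (20 nM enzyme, 500 nM biotin-H3K9 peptide, 20 uM SAM) after a 15 min compound preincubation; product detected by AlphaScreen beads and anti-H3K9me1 antibody.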
BAZ2B inh: qHTS Assay for Inhibitors of BAZ2B; Bromodomain adjacent to zinc finger domain protein 2B (Homo sapiens), Q9UIF8; AlphaScreen BAZ2B-H3K14Ac peptide displacement; Potency, µM (highest dose often 114 µM), inactives show at the top dose activity change, negative = inhibition, most hits filed as inhibitors; 4.4% of 360,000 active; also: potency is read from the fitted curve at half-maximal effect; % is scaled to controls: 0 for no effect and ±100 for the full control effect; nearly all actives have a fitted effect of over 60% in size
Target sequence (Q9UIF8 whole entry, looked up, the tested form may be a part): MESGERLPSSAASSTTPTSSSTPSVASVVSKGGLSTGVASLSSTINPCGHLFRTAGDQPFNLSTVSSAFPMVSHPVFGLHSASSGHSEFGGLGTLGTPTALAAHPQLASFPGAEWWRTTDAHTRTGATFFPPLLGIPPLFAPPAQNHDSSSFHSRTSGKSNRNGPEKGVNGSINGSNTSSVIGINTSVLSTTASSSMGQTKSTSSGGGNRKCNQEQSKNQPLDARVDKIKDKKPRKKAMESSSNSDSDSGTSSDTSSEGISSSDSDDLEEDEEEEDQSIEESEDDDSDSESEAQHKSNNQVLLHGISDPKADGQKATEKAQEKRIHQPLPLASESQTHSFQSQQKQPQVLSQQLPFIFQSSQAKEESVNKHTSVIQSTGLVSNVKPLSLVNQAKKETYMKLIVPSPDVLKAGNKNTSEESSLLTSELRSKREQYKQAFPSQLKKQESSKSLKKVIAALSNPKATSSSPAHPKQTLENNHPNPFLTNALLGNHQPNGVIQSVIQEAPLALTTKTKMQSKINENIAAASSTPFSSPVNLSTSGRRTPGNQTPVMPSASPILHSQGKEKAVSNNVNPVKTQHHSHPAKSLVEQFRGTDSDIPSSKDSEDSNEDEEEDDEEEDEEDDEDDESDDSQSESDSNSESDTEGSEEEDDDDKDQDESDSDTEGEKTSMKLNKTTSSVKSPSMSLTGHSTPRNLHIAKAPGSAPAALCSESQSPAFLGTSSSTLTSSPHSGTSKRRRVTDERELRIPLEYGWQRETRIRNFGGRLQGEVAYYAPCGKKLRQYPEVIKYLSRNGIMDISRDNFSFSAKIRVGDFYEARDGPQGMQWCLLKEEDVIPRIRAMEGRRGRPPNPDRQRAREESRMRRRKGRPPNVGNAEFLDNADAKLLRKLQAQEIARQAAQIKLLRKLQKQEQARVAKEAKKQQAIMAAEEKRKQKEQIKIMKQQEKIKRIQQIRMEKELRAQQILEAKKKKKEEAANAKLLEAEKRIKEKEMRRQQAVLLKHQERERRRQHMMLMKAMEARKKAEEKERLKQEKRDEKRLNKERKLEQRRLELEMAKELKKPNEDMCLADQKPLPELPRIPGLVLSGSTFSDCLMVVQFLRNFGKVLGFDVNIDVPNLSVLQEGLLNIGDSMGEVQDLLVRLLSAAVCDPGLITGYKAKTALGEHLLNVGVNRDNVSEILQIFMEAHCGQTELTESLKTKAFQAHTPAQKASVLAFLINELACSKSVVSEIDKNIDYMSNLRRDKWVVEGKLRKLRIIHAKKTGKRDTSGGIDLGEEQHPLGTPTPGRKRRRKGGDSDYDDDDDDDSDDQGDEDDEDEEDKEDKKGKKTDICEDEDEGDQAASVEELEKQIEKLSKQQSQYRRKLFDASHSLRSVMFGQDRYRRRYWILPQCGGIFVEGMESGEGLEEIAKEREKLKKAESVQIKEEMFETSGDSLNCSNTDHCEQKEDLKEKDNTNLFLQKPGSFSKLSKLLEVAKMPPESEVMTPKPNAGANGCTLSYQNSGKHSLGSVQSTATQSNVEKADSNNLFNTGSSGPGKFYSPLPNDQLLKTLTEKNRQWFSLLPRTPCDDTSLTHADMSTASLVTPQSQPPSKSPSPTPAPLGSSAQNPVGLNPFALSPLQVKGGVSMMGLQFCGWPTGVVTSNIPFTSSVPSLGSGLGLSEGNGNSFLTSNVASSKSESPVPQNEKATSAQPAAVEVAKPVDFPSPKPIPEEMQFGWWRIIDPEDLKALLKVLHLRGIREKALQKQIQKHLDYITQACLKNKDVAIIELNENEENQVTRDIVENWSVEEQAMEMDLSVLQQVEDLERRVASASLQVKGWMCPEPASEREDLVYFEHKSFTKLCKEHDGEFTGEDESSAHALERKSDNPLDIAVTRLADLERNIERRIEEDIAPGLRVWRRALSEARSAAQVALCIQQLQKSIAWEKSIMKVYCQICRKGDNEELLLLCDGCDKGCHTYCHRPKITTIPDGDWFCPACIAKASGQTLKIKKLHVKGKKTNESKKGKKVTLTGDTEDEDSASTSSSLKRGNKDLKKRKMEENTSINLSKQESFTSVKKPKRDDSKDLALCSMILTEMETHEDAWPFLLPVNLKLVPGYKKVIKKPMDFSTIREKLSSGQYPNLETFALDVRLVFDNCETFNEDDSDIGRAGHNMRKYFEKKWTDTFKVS
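Multi-concentration screen (max 110 uM) measuring displacement of acetylated histone H3 peptide from BAZ2B by AlphaScreen, using 50 nM protein, 50 nM peptide and 10 ug/mL streptavidin donor plus Ni-chelate acceptor beads.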
CtBP-E1A blk: qHTS Assay for Inhibitors of the CtBP/E1A Interaction | AlphaScreen GST-E1A/His-CtBP binding, 1536-well; stronger effect = lower value | activity change, % (concentration not given with the values) | 0.49% of 340,000 active; in the data active = activity change below about -65%; inconclusive = mostly about -30% to -63%; also: % is scaled to controls: 0 for no effect and ±100 for the full control effect
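Steps: dispense buffer (Tris pH 8.0, NaCl 300 mM, TCEP 1 mM, BSA, Tween 20); add 5X protein mix (GST-E1A, His-CtBP, 125 nM each); pin 23 nL compound; 2 h at 37 °C, dark; add 5X beads (50 ug/mL); 1 h; read.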
HP1b binding inh: HTS for Inhibitors of HP1-beta Chromodomain Interactions with Methylated Histone Tails. AlphaScreen HP1-beta / biotin-H3K9me3 peptide binding. Potency, µM (doses to about 114 µM), for inactives: top-dose activity change, negative = inhibition, most hits filed as inhibitors. 0.56% of 390,000 active; also: potency is read from the fitted curve at half-maximal effect; nearly all actives have a fitted effect of over 70% in size
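HP1-beta protein (50 nM final) preincubated 30 min at room temperature with biotinylated H3(1-18)K9me3 peptide (50 nM) in PBS pH 7.4, 0.01% Tween-20, then compound added for 30 min. AlphaScreen streptavidin donor/nickel chelate acceptor beads (10 ug/mL final), 30 min dark, luminescence read.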
Six1-Eya2 inh: qHTS Assay for Inhibitors of the Six1/Eya2 Interaction; Homeobox protein SIX1 (Homo sapiens) + Protein phosphatase EYA2 (Homo sapiens), …; 0.56% of 360,000 active; activity change, % (concentration not given with the values); AlphaScreen GST-Six1/His-Eya2 binding, biochemical; stronger effect = lower value; in the data active = activity change below about -65%; inconclusive = mostly about -30% to -63%; also: % is scaled to controls: 0 for no effect and ±100 for the full control effect
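Compounds are tested against tagged Six1 and Eya2 proteins bridged by glutathione donor and nickel acceptor beads; after a one-hour incubation at 37 °C without light, AlphaScreen emission is recorded.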
* marks the source's active call; other numbers are inactive results; ? = inconclusive; . = not tested or not shown; ! = a repeat was not active; [ ] = dose if it differs, or a comment. Compounds with a hit are over-represented: about 10% of the library has one in this group of screens. Unless noted, calls follow the shape of the dose curve; as a rule, active = well fitted inhibition curve with a large enough effect; inconclusive = small, poorly fitted or top-dose-only effect; inactive = no such curve, though single readings can be large or run the other way.

SMILES	JMJD2A Tudor	G9a block	BAZ2B inh	CtBP-E1A blk	HP1b binding inh	Six1-Eya2 inh
COC(=O)c1cc(NC(=O)c2cccc(C(F)(F)F)c2)c(=O)oc1C/C=N/OCc1cccc(Cl)c1Cl	-21.2%[11.4 µM]	39.8µM*	-6.2%	-3.3	-20.9%	-7.4
COc1cc(C(=O)O)nc(OC)n1	2.82µM*	?	70.8µM*	0.0	-6.4%	5.7
Cc1ccccc1CNC(=O)Cn1nc(C)c2nn(-c3ccc(Cl)cc3)c(C)c2c1=O	?	15.3%[59 µM]	5.4%	.	15.4%[57 µM]	.
Cc1ccc2nc(NC(=O)c3ccco3)sc2c1	1.5%	-16.8%	10.5%	23.7	21.6%	0.0
COc1cccc(OCCCn2ccnc2)c1	-23.9%	.	-2.5%	-0.5	29.1%	5.0
Cc1ccc(NC(=O)c2nc(S(C)(=O)=O)ncc2N(Cc2ccccc2)Cc2ccco2)c(C)c1	-6.6%	-0.7%[59 µM]	-1.8%	.	37.0%	.
CC(C(=O)Nc1ccc(C(=O)O)c(O)c1)N1C(=O)/C(=C\c2ccco2)SC1=S (centres undefined)	6.6%	14.1µM*	28.2µM*	.	20.7%	?
Cc1ccc(C2/C(=C(\O)c3c(C)nc4c(C)cccn34)C(=O)C(=O)N2CCN(C)C)o1 (centres undefined)	-10.9%	.	.	.	33.3%	2.4
O=C(O)/C=C/C(=O)Nc1ccc(Cl)cc1C(=O)c1ccccc1	0.7%	31.6µM*	-9.2%	2.5	48.8%	3.4
O=C(N[C@@H](Cc1ccccc1)C(=O)CCl)OCc1ccccc1	-9.0%	15µM*	4.1%	-15.5	54.8%	6.9
Brc1cccc(OCCCN2CCCCCC2)c1	22.4µM*	10µM*	50.1µM*	1.5	?	-5.9
Cc1nc2cccnc2n1-c1cccc(C(=O)NCCc2ccc(S(N)(=O)=O)cc2)c1	11.4%	?	-9.4%	.	32.8%	.
Cc1cc2oc(=O)c(CC(=O)O)c(C)c2c2occ(-c3ccccc3)c12	-20.5%	-32.3%[59 µM]	-15.8%	.	15.6%	.
COc1ccc(S(=O)(=O)NCc2ccncc2)cc1NC(=O)c1ccccc1	-9.7%	-9.9%[0.501 µM]	-0.2%	-1.7	10.3%	-0.3
CC(C)CSc1ccc(S(=O)(=O)NCC(=O)O)cc1[N+](=O)[O-]	-26.4%	50.1µM*	-27.7%	10.8	27.0%	-1.2
COc1ccc([C@H]2C(C#N)=C([S-])N[C@](C)(O)[C@@H]2[n+]2ccccc2)cc1	56.2µM*	14.1µM*	-25.1%	.	-2.9%	-2.4
O=Cc1nc(Nc2cc(F)cc(F)c2)nc(NC2CCCC2)n1	-33.6%	.	.	.	.	.
CCCCN(CC)CCNC(=O)CCn1cnc2onc(-c3ccc(F)cc3)c2c1=O	-14.9%	-25.6%[59 µM]	7.3%[57.1 µM]	.	-9.5%	.
O=C(COC(=O)c1nc(Cl)ccc1Cl)Nc1ccc(Cl)cn1	1.0%	16.3%[12.7 µM]	2.7%	10.6	31.8%	2.3
CN(C)c1cccc(C(=O)NN2C(=O)NC3(CCCCC3)C2=O)c1	5.0%	-3.5%[12.7 µM]	-5.0%	9.2	29.2%	-2.8
CC(C)(NC(=O)c1ccccc1)c1nc2ccccc2s1	79.4µM*	-3.6%[2.33 µM]	8.9%	3.3	?	-1.1
CCn1c(SCC(=O)c2cc(C)n(C)c2C)nnc1-c1ccccc1	-14.4%	?	-32.8%	1.0	-5.0%	-7.6
CCN(CC)c1ccc(NC2CC(=O)N(CCc3ccc(OC)cc3)C2=O)cc1 (centres undefined)	39.8µM*	?	35.5µM*	-18.3	?	?
O=C1CCCC/C1=C/Nc1ccc2c(c1)OCO2	-13.8%	35.5µM*	?	-5.5	-3.9%	0.5
CCCc1nnc(NC(=O)c2nc(S(=O)(=O)Cc3ccc(C)cc3)ncc2Cl)s1	-16.5%	12.6µM*	-20.2%	-24.3	55.0%	?
SMILES	JMJD2A Tudor	G9a block	BAZ2B inh	CtBP-E1A blk	HP1b binding inh	Six1-Eya2 inh
Cc1ccc(S(=O)(=O)N(C)Cc2ccc(C(=O)N/N=C3\CCCC(=O)C3)cc2)cc1	-12.9%	-12.5%[59 µM]	-1.7%	0.7	32.4%	0.6
COc1cccc(NC(=O)C(OC(=O)c2cnc(C)cn2)c2ccccc2)c1 (centres undefined)	-19.3%	44.7µM*	7.2%	-0.6	4.4%	0.6
CCOC(=O)c1ccc(NC(=S)NCCCn2ccnc2)cc1	-25.5%	?	56.2µM*	0.0	38.1%	-14.2
CCOC(=O)C1=C(CSc2nc3c(cc2C#N)CN(C)CC3)OC(N)=C(C#N)C1c1ccccc1 (centres undefined)	-21.9%[11.4 µM]	50.1µM*	?	-14.9	-0.5%	-12.2
CCOC(=O)C1CCCCN1Cc1cc(Cl)ccc1O (centres undefined)	16.4%	-11.0%[59 µM]	17.2%	31.7	84.8%	18.7
CCN(CC)S(=O)(=O)c1ccc2c(c1)c(=O)c(C(=O)N1CCN(c3cc(Cl)ccc3C)CC1)cn2C	-9.3%	-2.6%[59 µM]	.	.	28.2%	.
CCOc1cc(C2C(C(=O)c3ccco3)=C(O)C(=O)N2CCc2ccccc2)ccc1O (centres undefined)	?	?	?	5.6	40.6%	-0.4
COc1ccc(CNC[C@@H](CCCCN(C)Cc2ccc(OC)cc2)N2C[C@H](c3ccccc3)N(CCc3ccc(Cl)c(Cl)c3)C(=O)C2=O)cc1	39.8µM*	?	?	-19.8	-9.4%	-17.4
C=C(C)Cn1c(SCC(=O)Nc2cccc(C)c2)nc2sc3c(c2c1=O)CCCC3	6.9%	-6.1%[59 µM]	-2.1%	.	4.7%	.
Cc1cc(C)c2c(c1)[C@@H]1C=CC[C@@H]1[C@H](c1ccc(S(=O)(=O)N3CCOCC3)cc1)N2	?	3.55µM*	-10.5%	-5.5	1.3%	0.6
CCOC(=O)c1cnc(SC2CC(=O)N(c3ccccc3)C2=O)nc1N (centres undefined)	2.9%	?	5.0%	-0.2	45.6%	-0.5
COc1cc(NC(=O)CCc2ccccc2)nc(OC)n1	4.4%	9.0%[59 µM]	12.4%	3.0	25.7%	1.3
O=C1C=C(c2ccc3c(c2)OCO3)C[C@@H](c2ccc3c(c2)OCO3)C1	-20.4%	6.2%[0.501 µM]	-10.5%	-6.3	22.1%	0.0
CCc1cnc2c(c1SCC(=O)Nc1ccc(C)cc1C)c(=O)n(C)c(=O)n2C	-7.8%	2.0%[59 µM]	-1.4%	.	44.6%	.
CCOc1ccc(NC(=O)CSc2nc3ccccc3c(=O)n2CCC(=O)NC2CCCCC2)cc1	-12.7%	13.5%[59 µM]	0.4%	.	29.9%	.
CCOc1cc(/C=C2\COc3ccccc3C2=O)cc(Br)c1OCC(=O)N(C)C	?	39.8µM*	?	-12.9	-22.3%	-10.0
O=S(=O)(c1cccc(-c2csc(N/N=C/c3ccco3)n2)c1)N1CCOCC1	?	44.7µM*	?	-21.8	-15.2%	0.8
CCCN(CCC)C(=O)Cc1coc2ccc3ccccc3c12	6.8%	50.1µM*	-3.8%	2.0	33.9%	-0.5
COc1cc(/C=N/N2CCN(c3ccccc3OC)CC2)ccc1OC(C)=O	-29.3%	17.8%[0.501 µM]	?	-1.7	-0.2%	-16.8
